# Test results from PMC9911399, “Two distinct binding modes provide the RNA-binding protein RbFox with extraordinary sequence specificity”.
# Changes are numbered by the printed parent chain; changes in the protein carry UniProt numbers. The full ranking holds about 16,000 sequences; the median of “ka relative to ugcaugu” is about 0.0091, and the highest 2% start at about 0.032. The full list was thinned out, with the highest values kept by preference.
# T1: RBFOX1 RRM (Homo sapiens, UniProt Q9NWB1 109-208)
# T1 sequence: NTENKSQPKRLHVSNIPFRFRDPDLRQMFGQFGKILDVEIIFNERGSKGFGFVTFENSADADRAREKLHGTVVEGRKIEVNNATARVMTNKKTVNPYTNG
# B1: AAUAAUA (DNA:RNA)
# RNA: GGGAGACCGGAAUUCAGAUUGUCCAAUAAUAUUAAAUCCCGUCGUAGCCACCA
# DNA 1: CAATCTGAATTCCGGTCTCCC
# DNA 2: TGGTGGCTACGACGGGATT
# B2: GCGUGUG (DNA:RNA)
# RNA: B1 RNA with A25G, A26C, U27G, A28U, A29G, A31G
# DNA 1: CAATCTGAATTCCGGTCTCCC
# DNA 2: TGGTGGCTACGACGGGATT
# B3: UCUAACG (DNA:RNA)
# RNA: B1 RNA with A25U, A26C, U30C, A31G
# DNA 1: CAATCTGAATTCCGGTCTCCC
# DNA 2: TGGTGGCTACGACGGGATT
# B4: UCCCUGA (DNA:RNA)
# RNA: B1 RNA with A25U, A26C, U27C, A28C, A29U, U30G
# DNA 1: CAATCTGAATTCCGGTCTCCC
# DNA 2: TGGTGGCTACGACGGGATT
# B5: UCAAAGA (DNA:RNA)
# RNA: B1 RNA with A25U, A26C, U27A, U30G
# DNA 1: CAATCTGAATTCCGGTCTCCC
# DNA 2: TGGTGGCTACGACGGGATT
# B6: UGCAGCC (DNA:RNA)
# RNA: B1 RNA with A25U, A26G, U27C, A29G, U30C, A31C
# DNA 1: CAATCTGAATTCCGGTCTCCC
# DNA 2: TGGTGGCTACGACGGGATT
# B7: CGUUGGA (DNA:RNA)
# RNA: B1 RNA with A25C, A26G, A28U, A29G, U30G
# DNA 1: CAATCTGAATTCCGGTCTCCC
# DNA 2: TGGTGGCTACGACGGGATT
# B8: GGACCUA (DNA:RNA)
# RNA: B1 RNA with A25G, A26G, U27A, A28C, A29C
# DNA 1: CAATCTGAATTCCGGTCTCCC
# DNA 2: TGGTGGCTACGACGGGATT
# B9: GGGGUCU (DNA:RNA)
# RNA: GGGAGACCGGAAUUCAGAUUGUCCGGGGUCUUUAAAUCCCGUCGUAGCCACCA
# DNA 1: CAATCTGAATTCCGGTCTCCC
# DNA 2: TGGTGGCTACGACGGGATT
# B10: CCGGGUC (DNA:RNA)
# RNA: B9 RNA with G25C, G26C, U29G, C30U, U31C
# DNA 1: CAATCTGAATTCCGGTCTCCC
# DNA 2: TGGTGGCTACGACGGGATT
# B11: GGGUCUU (DNA:RNA)
# RNA: B9 RNA with G28U, U29C, C30U
# DNA 1: CAATCTGAATTCCGGTCTCCC
# DNA 2: TGGTGGCTACGACGGGATT
# B12: CGGGUCU (DNA:RNA)
# RNA: B9 RNA with G25C
# DNA 1: CAATCTGAATTCCGGTCTCCC
# DNA 2: TGGTGGCTACGACGGGATT
# B13: GGGGGUC (DNA:RNA)
# RNA: B9 RNA with U29G, C30U, U31C
# DNA 1: CAATCTGAATTCCGGTCTCCC
# DNA 2: TGGTGGCTACGACGGGATT
# B14: CGGGGUC (DNA:RNA)
# RNA: B9 RNA with G25C, U29G, C30U, U31C
# DNA 1: CAATCTGAATTCCGGTCTCCC
# DNA 2: TGGTGGCTACGACGGGATT
# B15: UACCUCU (DNA:RNA)
# RNA: B9 RNA with G25U, G26A, G27C, G28C
# DNA 1: CAATCTGAATTCCGGTCTCCC
# DNA 2: TGGTGGCTACGACGGGATT
# B16: CUGGGAG (DNA:RNA)
# RNA: B9 RNA with G25C, G26U, U29G, C30A, U31G
# DNA 1: CAATCTGAATTCCGGTCTCCC
# DNA 2: TGGTGGCTACGACGGGATT
# B17: GUUAGAA (DNA:RNA)
# RNA: B1 RNA with A25G, A26U, A29G, U30A
# DNA 1: CAATCTGAATTCCGGTCTCCC
# DNA 2: TGGTGGCTACGACGGGATT
# B18: AGUGUCU (DNA:RNA)
# RNA: B9 RNA with G25A, G27U
# DNA 1: CAATCTGAATTCCGGTCTCCC
# DNA 2: TGGTGGCTACGACGGGATT
# B19: AGAUAUU (DNA:RNA)
# RNA: B1 RNA with A26G, U27A, A28U, A31U
# DNA 1: CAATCTGAATTCCGGTCTCCC
# DNA 2: TGGTGGCTACGACGGGATT
# B20: AGUGGUA (DNA:RNA)
# RNA: B1 RNA with A26G, A28G, A29G
# DNA 1: CAATCTGAATTCCGGTCTCCC
# DNA 2: TGGTGGCTACGACGGGATT
# B21: CGGGCAG (DNA:RNA)
# RNA: B9 RNA with G25C, U29C, C30A, U31G
# DNA 1: CAATCTGAATTCCGGTCTCCC
# DNA 2: TGGTGGCTACGACGGGATT
# B22: GGGCAAA (DNA:RNA)
# RNA: B9 RNA with G28C, U29A, C30A, U31A
# DNA 1: CAATCTGAATTCCGGTCTCCC
# DNA 2: TGGTGGCTACGACGGGATT
# B23: GGGGCAA (DNA:RNA)
# RNA: B9 RNA with U29C, C30A, U31A
# DNA 1: CAATCTGAATTCCGGTCTCCC
# DNA 2: TGGTGGCTACGACGGGATT
# B24: CGGGCAA (DNA:RNA)
# RNA: B9 RNA with G25C, U29C, C30A, U31A
# DNA 1: CAATCTGAATTCCGGTCTCCC
# DNA 2: TGGTGGCTACGACGGGATT
# B25: GGGCAGU (DNA:RNA)
# RNA: B9 RNA with G28C, U29A, C30G
# DNA 1: CAATCTGAATTCCGGTCTCCC
# DNA 2: TGGTGGCTACGACGGGATT
# B26: GGGGCAG (DNA:RNA)
# RNA: B9 RNA with U29C, C30A, U31G
# DNA 1: CAATCTGAATTCCGGTCTCCC
# DNA 2: TGGTGGCTACGACGGGATT
# B27: CCAUAAU (DNA:RNA)
# RNA: B1 RNA with A25C, A26C, U27A, A28U, U30A, A31U
# DNA 1: CAATCTGAATTCCGGTCTCCC
# DNA 2: TGGTGGCTACGACGGGATT
# B28: CCUAAGA (DNA:RNA)
# RNA: B1 RNA with A25C, A26C, U30G
# DNA 1: CAATCTGAATTCCGGTCTCCC
# DNA 2: TGGTGGCTACGACGGGATT
# B29: GUAGGGA (DNA:RNA)
# RNA: B9 RNA with G26U, G27A, U29G, C30G, U31A
# DNA 1: CAATCTGAATTCCGGTCTCCC
# DNA 2: TGGTGGCTACGACGGGATT
# B30: CUCCGUG (DNA:RNA)
# RNA: B1 RNA with A25C, A26U, U27C, A28C, A29G, A31G
# DNA 1: CAATCTGAATTCCGGTCTCCC
# DNA 2: TGGTGGCTACGACGGGATT
# B31: CGGUUAU (DNA:RNA)
# RNA: B9 RNA with G25C, G28U, C30A
# DNA 1: CAATCTGAATTCCGGTCTCCC
# DNA 2: TGGTGGCTACGACGGGATT
# Biological target: T1, RBFOX1 RRM
# Experiment: EMSA; HiTS-Eq, 1 nM pool, 10 min; buffer printed only for the single-RNA assays: 10 mM Tris pH 7.5, 150 mM NaCl, 3.4 mM EDTA, 0.001% NP-40, 30 C
# Settings: tags: His6 N-terminal (pET28a); label: 5' 32P
# How it was run: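 Purified RbFox RRM (wild type or mutant) was equilibrated for 10 min in 50 µL with 1 nM of a 5′-radiolabelled pool of RNA with 7 randomized nucleotides, its flanks annealed to DNA oligonucleotides, across increasing protein concentrations. Free RNA was separated by 8% native PAGE, excised, reverse-transcribed, PCR-barcoded and sequenced on an Illumina HiSeq 2500. Relative association constants came from read-count changes of each variant against the control reaction, normalised to the cognate motif.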
row,Binder,binding signal
1,B1,0.000771 KA relative to UGCAUGU
2,B2,0.0222 KA relative to UGCAUGU
3,B3,0.00601 KA relative to UGCAUGU
4,B4,0.00782 KA relative to UGCAUGU
5,B5,0.00287 KA relative to UGCAUGU
6,B6,0.0108 KA relative to UGCAUGU
7,B7,0.00714 KA relative to UGCAUGU
8,B8,0.0035 KA relative to UGCAUGU
9,B9,0.0436 KA relative to UGCAUGU
10,B10,0.0244 KA relative to UGCAUGU
11,B11,0.00918 KA relative to UGCAUGU
12,B12,0.0296 KA relative to UGCAUGU
13,B13,0.0306 KA relative to UGCAUGU
14,B14,0.0407 KA relative to UGCAUGU
15,B15,0.00134 KA relative to UGCAUGU
16,B16,0.0142 KA relative to UGCAUGU

row,Binder,binding signal
1,B17,0.0142 KA relative to UGCAUGU
2,B18,0.0109 KA relative to UGCAUGU
3,B19,0.00865 KA relative to UGCAUGU
4,B20,0.0144 KA relative to UGCAUGU
5,B21,0.0252 KA relative to UGCAUGU
6,B22,0.0043 KA relative to UGCAUGU
7,B23,0.032 KA relative to UGCAUGU
8,B24,0.0227 KA relative to UGCAUGU
9,B25,0.0161 KA relative to UGCAUGU
10,B26,0.0491 KA relative to UGCAUGU
11,B27,0.00169 KA relative to UGCAUGU
12,B28,0.00773 KA relative to UGCAUGU
13,B29,0.00497 KA relative to UGCAUGU
14,B30,0.0111 KA relative to UGCAUGU
15,B31,0.0102 KA relative to UGCAUGU
